# Source: the supplement of paper PMC6411743
# ± gives the standard deviation of the averaged measurements. About 5,400 targets were measured; listed, in parts, are those with the largest changes and a random draw of the rest.
# Compound: Nc1nc2c(ncn2[C@@H]2O[C@H](COP(=O)(O)OP(=O)(O)OP(=O)(O)O)[C@@H](O)[C@H]2O)c(=O)[nH]1 [guanosine triphosphate]
# Experiment: NP40-soluble protein abundance relative to vehicle (solubility fold change) (ratio); higher = more soluble protein in presence of GTP
# In short: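 Crude Jurkat lysate, prepared by Dounce homogenisation, was exposed to eight concentrations from 0.1 to 10 mM for 10 min at room temperature and then 3 min at 37 °C. Solubilisation used 0.8% NP40 with benzonase for 60 min at 4 °C, followed by ultracentrifugation and TMT labelling of the supernatant for LC-MS/MS. After vsn normalisation of intensities, each value is the fold change against the detergent-processed vehicle within each replicate, across three independent experiments.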
# Sequence of UniProt Q92696 (Q92696 whole entry): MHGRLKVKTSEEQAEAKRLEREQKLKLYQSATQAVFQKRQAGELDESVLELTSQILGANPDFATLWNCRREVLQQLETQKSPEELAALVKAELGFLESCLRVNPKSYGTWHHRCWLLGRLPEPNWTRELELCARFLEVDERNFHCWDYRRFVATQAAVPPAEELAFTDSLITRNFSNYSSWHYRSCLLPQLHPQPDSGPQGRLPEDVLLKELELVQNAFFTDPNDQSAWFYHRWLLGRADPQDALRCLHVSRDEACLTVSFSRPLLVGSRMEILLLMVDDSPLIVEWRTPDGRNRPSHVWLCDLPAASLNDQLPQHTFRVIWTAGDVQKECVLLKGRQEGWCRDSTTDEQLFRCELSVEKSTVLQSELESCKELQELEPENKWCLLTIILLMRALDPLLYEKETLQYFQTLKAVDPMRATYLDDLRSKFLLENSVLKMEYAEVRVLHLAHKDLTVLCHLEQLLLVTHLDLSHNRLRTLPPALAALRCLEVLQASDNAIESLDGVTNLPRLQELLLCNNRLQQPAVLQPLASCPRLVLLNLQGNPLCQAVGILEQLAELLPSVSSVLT
# Sequence of UniProt Q16643 (Q16643 whole entry): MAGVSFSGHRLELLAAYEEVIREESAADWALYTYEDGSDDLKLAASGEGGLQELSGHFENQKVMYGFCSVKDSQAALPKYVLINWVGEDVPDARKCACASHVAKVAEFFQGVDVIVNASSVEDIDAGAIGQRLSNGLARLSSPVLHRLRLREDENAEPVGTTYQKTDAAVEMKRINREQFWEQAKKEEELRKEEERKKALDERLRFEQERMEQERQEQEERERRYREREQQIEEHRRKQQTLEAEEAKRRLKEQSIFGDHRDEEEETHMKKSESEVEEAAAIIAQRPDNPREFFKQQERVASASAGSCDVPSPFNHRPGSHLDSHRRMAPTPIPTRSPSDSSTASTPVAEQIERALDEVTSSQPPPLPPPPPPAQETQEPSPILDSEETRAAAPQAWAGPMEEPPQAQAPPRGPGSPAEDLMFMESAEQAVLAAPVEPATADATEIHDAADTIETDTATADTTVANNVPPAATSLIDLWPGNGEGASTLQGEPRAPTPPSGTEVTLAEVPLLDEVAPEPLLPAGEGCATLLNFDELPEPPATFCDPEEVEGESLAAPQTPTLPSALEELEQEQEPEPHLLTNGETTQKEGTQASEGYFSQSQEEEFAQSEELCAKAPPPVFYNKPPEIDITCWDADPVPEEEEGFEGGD
# Sequence of UniProt Q14789 (Q14789 whole entry): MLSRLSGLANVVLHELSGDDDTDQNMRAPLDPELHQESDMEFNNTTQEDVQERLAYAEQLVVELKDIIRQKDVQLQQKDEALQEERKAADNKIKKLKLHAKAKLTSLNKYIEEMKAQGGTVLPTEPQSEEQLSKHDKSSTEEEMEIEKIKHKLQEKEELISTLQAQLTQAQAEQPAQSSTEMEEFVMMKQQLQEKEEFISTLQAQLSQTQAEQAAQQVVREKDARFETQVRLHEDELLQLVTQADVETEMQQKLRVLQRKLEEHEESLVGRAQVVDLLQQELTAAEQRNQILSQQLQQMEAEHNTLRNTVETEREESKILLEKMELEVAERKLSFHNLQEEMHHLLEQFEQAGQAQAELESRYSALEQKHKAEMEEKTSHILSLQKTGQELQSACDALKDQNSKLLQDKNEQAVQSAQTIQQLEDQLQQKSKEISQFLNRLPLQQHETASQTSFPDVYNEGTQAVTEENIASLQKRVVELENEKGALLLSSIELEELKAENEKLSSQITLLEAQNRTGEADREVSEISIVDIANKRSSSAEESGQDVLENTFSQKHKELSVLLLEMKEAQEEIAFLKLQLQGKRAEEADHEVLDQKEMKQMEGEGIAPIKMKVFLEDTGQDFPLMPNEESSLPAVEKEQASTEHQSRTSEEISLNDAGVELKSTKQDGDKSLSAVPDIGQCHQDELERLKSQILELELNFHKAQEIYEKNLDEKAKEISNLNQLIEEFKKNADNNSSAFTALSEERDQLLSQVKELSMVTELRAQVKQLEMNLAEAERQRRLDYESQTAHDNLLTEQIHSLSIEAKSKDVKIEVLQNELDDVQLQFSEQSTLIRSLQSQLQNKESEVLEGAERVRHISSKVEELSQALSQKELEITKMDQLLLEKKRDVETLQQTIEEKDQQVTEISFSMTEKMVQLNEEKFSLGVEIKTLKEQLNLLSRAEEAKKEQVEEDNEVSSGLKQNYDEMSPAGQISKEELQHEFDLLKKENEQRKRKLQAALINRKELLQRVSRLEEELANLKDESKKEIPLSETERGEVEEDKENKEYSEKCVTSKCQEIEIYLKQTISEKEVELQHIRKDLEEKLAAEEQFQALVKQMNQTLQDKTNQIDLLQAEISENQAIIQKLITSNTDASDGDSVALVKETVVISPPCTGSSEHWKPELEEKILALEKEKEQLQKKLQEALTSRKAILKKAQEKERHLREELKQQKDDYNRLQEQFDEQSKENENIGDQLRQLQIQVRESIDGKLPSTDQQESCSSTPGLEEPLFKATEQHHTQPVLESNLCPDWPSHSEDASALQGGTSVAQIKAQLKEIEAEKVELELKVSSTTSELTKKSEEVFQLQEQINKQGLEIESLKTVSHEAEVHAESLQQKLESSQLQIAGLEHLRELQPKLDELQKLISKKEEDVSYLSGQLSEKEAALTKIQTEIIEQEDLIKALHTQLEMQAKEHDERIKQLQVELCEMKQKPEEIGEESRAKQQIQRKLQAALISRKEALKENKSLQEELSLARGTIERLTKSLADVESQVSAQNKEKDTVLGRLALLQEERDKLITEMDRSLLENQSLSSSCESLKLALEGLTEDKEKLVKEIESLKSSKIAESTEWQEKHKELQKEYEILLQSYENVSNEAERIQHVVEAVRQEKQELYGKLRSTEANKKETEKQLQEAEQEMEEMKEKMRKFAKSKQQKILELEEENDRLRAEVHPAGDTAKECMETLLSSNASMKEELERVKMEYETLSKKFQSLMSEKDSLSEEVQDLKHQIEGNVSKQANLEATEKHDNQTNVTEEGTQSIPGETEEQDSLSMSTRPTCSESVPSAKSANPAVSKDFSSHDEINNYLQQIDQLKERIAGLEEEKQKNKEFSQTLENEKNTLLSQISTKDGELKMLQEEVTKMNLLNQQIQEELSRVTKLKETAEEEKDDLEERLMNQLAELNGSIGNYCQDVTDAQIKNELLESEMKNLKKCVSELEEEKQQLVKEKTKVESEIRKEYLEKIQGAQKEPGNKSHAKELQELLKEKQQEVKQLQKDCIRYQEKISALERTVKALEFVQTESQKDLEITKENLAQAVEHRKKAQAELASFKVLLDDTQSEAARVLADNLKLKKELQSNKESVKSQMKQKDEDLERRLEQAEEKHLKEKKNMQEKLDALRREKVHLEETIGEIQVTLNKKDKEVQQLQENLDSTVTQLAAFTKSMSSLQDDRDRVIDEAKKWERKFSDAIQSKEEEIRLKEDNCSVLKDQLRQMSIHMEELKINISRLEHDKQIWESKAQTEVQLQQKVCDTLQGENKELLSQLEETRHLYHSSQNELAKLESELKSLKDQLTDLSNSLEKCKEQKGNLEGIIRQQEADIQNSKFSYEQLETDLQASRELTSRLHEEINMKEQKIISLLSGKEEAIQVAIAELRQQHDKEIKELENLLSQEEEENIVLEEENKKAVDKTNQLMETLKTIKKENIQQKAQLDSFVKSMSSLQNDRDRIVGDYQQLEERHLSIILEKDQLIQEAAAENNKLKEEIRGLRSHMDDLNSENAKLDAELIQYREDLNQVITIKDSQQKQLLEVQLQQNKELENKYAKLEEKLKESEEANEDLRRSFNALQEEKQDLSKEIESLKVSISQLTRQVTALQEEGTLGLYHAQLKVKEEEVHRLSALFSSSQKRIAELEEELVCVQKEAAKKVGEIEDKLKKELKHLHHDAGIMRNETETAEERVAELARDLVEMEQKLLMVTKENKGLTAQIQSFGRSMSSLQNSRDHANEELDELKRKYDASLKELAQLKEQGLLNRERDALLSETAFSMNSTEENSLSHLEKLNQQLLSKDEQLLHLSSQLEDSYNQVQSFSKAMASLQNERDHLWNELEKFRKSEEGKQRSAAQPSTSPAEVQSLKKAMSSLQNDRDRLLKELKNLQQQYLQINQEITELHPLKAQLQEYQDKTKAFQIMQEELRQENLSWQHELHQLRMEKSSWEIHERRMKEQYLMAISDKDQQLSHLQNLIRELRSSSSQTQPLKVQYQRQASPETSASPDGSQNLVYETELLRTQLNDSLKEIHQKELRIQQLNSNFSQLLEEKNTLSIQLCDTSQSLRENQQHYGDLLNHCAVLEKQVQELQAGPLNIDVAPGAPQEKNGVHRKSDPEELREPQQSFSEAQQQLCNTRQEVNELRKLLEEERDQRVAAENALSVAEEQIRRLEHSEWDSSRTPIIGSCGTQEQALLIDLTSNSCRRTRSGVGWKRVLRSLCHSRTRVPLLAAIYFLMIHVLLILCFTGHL
# Sequence of UniProt P62136 (P62136 whole entry): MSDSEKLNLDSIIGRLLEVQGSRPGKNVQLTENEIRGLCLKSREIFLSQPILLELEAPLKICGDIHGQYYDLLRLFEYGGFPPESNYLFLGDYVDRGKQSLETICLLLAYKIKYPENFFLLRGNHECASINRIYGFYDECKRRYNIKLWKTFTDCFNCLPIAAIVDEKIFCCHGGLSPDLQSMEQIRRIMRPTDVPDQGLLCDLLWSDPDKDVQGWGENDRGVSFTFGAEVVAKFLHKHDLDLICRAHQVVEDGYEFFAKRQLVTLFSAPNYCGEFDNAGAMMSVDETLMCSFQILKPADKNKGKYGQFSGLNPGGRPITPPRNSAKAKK
# Sequence of UniProt Q9UKM9 (Q9UKM9 whole entry, one chain of several): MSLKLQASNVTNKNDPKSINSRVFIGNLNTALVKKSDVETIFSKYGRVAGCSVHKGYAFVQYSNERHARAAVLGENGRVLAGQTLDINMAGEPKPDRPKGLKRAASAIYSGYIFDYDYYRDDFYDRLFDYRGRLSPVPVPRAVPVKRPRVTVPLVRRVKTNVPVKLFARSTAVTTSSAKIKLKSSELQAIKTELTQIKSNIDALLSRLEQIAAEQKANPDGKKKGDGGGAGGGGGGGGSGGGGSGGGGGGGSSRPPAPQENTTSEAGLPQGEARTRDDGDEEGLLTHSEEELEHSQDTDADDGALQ
Target,NP40-soluble protein abundance (concentration: 0.1mM),NP40-soluble protein abundance (concentration: 0.5mM),NP40-soluble protein abundance (concentration: 1mM),NP40-soluble protein abundance (concentration: 2mM),NP40-soluble protein abundance (concentration: 4mM),NP40-soluble protein abundance (concentration: 6mM),NP40-soluble protein abundance (concentration: 8mM),NP40-soluble protein abundance (concentration: 10mM)
EXOSC7 (UniProt Q15024),1.09 ± 0.084,1.01 ± 0.071,1.06 ± 0.086,1.11 ± 0.12,1.26 ± 0.13,1.17 ± 0.12,1.22 ± 0.077,1.18 ± 0.061
TBL3 (UniProt Q12788),1.18 ± 0.1,1.16 ± 0.14,1.11 ± 0.058,1.36 ± 0.15,1.59 ± 0.19,1.65 ± 0.17,1.72 ± 0.21,1.7 ± 0.26
UniProt Q14103-3|D6RF44|Q14103-4,0.913 ± 0.097,0.946 ± 0.094,0.943 ± 0.085,0.894 ± 0.1,0.903 ± 0.1,0.915 ± 0.084,0.947 ± 0.11,0.929 ± 0.11
THOC2 (UniProt Q8NI27),1.14 ± 0.054,1.33 ± 0.14,1.39 ± 0.15,1.72 ± 0.29,2.05 ± 0.4,2.18 ± 0.51,2.23 ± 0.54,2.16 ± 0.48
RABGGTA (UniProt Q92696),1.04 ± 0.026,1.04 ± 0.075,0.896 ± 0.022,0.916 ± 0.068,0.91 ± 0.037,0.889 ± 0.032,0.847 ± 0.037,0.849 ± 0.07
P86790|P86791 (UniProt P86791+P86790),1.06 ± 0.015,1.06 ± 0.072,1.03 ± 0.063,0.99 ± 0.038,1.01 ± 0.068,0.948 ± 0.038,0.943 ± 0.029,0.924 ± 0.0097
UniProt Q7Z7K6|Q7Z7K6-3,1.09 ± 0.035,1.08 ± 0.071,1.16 ± 0.013,1.37 ± 0.071,1.69 ± 0.2,2.01 ± 0.27,2.24 ± 0.32,3.21 ± 0.43
CHMP7 (UniProt Q8WUX9),0.945 ± 0.058,0.935 ± 0.087,0.973 ± 0.085,0.92 ± 0.11,0.884 ± 0.074,0.9 ± 0.045,0.912 ± 0.1,0.889 ± 0.084
UniProt Q8N5G2,1.07 ± 0.1,1.03 ± 0.089,1.12 ± 0.15,1.3 ± 0.057,1.26 ± 0.24,1.16 ± 0.17,1.24 ± 0.21,1.43 ± 0.25
PPP1CA (UniProt P62136),0.894 ± 0.12,0.92 ± 0.12,0.861 ± 0.081,0.834 ± 0.072,0.855 ± 0.083,0.853 ± 0.056,0.837 ± 0.098,0.828 ± 0.092
HNRNPA1L2 (UniProt Q32P51),1.34 ± 0.52,1.32 ± 0.58,1.8 ± 0.79,1.49 ± 0.44,1.47 ± 0.51,1.67 ± 0.65,1.92 ± 0.8,1.58 ± 0.35
UniProt Q8IZ81|D6RBS5,1.12 ± 0.15,1.15 ± 0.2,0.932 ± 0.066,0.934 ± 0.069,0.944 ± 0.063,0.877 ± 0.048,0.958 ± 0.13,0.802 ± 0.051
UniProt Q14789|Q14789-2,1 ± 0.019,0.984 ± 0.041,1.02 ± 0.022,0.989 ± 0.049,0.993 ± 0.026,1 ± 0.035,1.02 ± 0.046,1.01 ± 0.051
ZC3H13 (UniProt Q5T200),1.01 ± 0.055,1.02 ± 0.063,1.07 ± 0.054,1.08 ± 0.063,1.12 ± 0.059,1.12 ± 0.055,1.24 ± 0.099,1.18 ± 0.1
UniProt Q8WUF8|Q8WUF8-3,1.03 ± 0.14,1.03 ± 0.051,0.978 ± 0.14,1 ± 0.044,0.966 ± 0.028,1.01 ± 0.014,0.959 ± 0.021,0.99 ± 0.023
Q5QPL9|Q9UKM9-2|Q9UKM9 (UniProt Q9UKM9),0.927 ± 0.04,1 ± 0.025,1.07 ± 0.14,1.07 ± 0.2,1.07 ± 0.28,1.05 ± 0.25,1.01 ± 0.24,0.949 ± 0.23
NANP (UniProt Q8TBE9),1.07 ± 0.15,0.981 ± 0.11,0.954 ± 0.14,0.982 ± 0.16,0.904 ± 0.12,0.877 ± 0.14,0.891 ± 0.2,0.861 ± 0.15
FAM160B1 (UniProt Q5W0V3),1.03 ± 0.037,1.03 ± 0.027,0.964 ± 0.029,0.959 ± 0.02,0.9389 ± 0.0083,0.922 ± 0.0022,0.91 ± 0.033,0.894 ± 0.051
UniProt Q8IX12|Q8IX12-2,0.993 ± 0.042,0.985 ± 0.027,1.004 ± 0.0041,0.996 ± 0.03,1.08 ± 0.056,1.12 ± 0.06,1.17 ± 0.077,1.14 ± 0.059
UniProt P62277,0.945 ± 0.11,0.964 ± 0.11,1.03 ± 0.22,1.02 ± 0.3,0.802 ± 0.25,0.796 ± 0.27,0.626 ± 0.17,0.816 ± 0.29
DHX9 (UniProt Q08211),1.03 ± 0.088,1.13 ± 0.16,1.06 ± 0.17,1.2 ± 0.26,1.32 ± 0.28,1.49 ± 0.37,1.52 ± 0.3,1.64 ± 0.33
UniProt Q63HQ0,0.923 ± 0.075,0.935 ± 0.056,0.951 ± 0.099,0.911 ± 0.13,1.02 ± 0.16,0.961 ± 0.12,0.952 ± 0.091,0.972 ± 0.11
THOC5 (UniProt Q13769),1.18 ± 0.0098,1.35 ± 0.093,1.5 ± 0.18,1.83 ± 0.36,2.21 ± 0.56,2.3 ± 0.66,2.45 ± 0.77,2.37 ± 0.74
UniProt Q16643|Q16643-2|Q16643-3,0.894 ± 0.061,0.888 ± 0.11,0.903 ± 0.11,0.905 ± 0.11,1.08 ± 0.1,1.24 ± 0.11,1.52 ± 0.15,1.81 ± 0.12
UniProt Q2TB10|A0A087WXB4,1.04 ± 0.1,1.15 ± 0.14,1.15 ± 0.12,1.36 ± 0.28,1.68 ± 0.48,1.9 ± 0.44,2.04 ± 0.64,2.54 ± 1.1
NFXL1 (UniProt Q6ZNB6),1.04 ± 0.079,1.09 ± 0.1,1.05 ± 0.091,1.11 ± 0.067,1.13 ± 0.12,1.16 ± 0.13,1.12 ± 0.12,1.15 ± 0.11
UniProt P80217|P80217-2,0.97 ± 0.043,1.01 ± 0.063,0.926 ± 0.044,0.902 ± 0.076,0.877 ± 0.059,0.911 ± 0.067,0.934 ± 0.052,0.938 ± 0.051
UniProt P62879,0.978 ± 0.035,1.01 ± 0.064,0.917 ± 0.031,0.947 ± 0.074,0.924 ± 0.05,0.937 ± 0.054,0.913 ± 0.048,0.893 ± 0.09
UniProt Q86WQ0|Q86WQ0-2,0.973 ± 0.06,0.939 ± 0.017,0.882 ± 0.094,0.9 ± 0.082,0.884 ± 0.14,0.897 ± 0.096,0.849 ± 0.13,0.862 ± 0.099
